PK Bst = Pyruvate Kinase. purified pyruvate kinase, luminescence ATP production; ribose 5-phosphate activator present at AC10. Potency, µM. 51,000 compounds, 1.2% hits. AID 361, 2006; in the data active means potency below about 11 µM; inconclusive means mostly about 12 µM to 25 µM;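 the screen sought inhibitors and activators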;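 further: scaled between full activation by ribose 5 phosphate and full inhibition by luteolin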
TSHR agonist = qHTS Assay for Agonists of the Thyroid Stimulating Hormone Receptor. Thyrotropin receptor (Homo sapiens), P16473. AID 926, 2007. 73,000 compounds, 0.48% hits. HEK293-CNG-TSHR cells (CNG channel as cAMP sensor), membrane potential dye, cAMP. Potency, µM (top dose mostly 57.1 µM), for the others: at the highest dose activation, usual class: activators; active means well fitted activation curve with a large enough effect in the main read-out, with a control signal flat, not every such curve was filed as active; inconclusive means small, poorly fitted or top-dose-only effect, or a change in a side signal; inactive means no such curve, though single readings can be large or run the other way; % of control where 0% means no effect;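 further: the control signal comes from parental cells without the receptor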
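HEK 293 cells stably expressing TSHR and a cAMP-gated CNG channel; parental CNG-only cells as counterscreen. Cells preloaded 60 min with membrane potential dye plus 100 uM RO 20-1724, then compound 30 min; fluorescence read at 590 nm.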
GBA mod = Glucocerebrosidase | Lysosomal acid glucosylceramidase (Homo sapiens), P04062 | 48,000 compounds, 1.1% hits | Potency, µM | AID 360, 2006 | purified enzyme, resorufin glucoside fluorescence (screen aimed at inhibitors), 20 min; in the data active means potency below about 15 µM; inconclusive means mostly about 16 µM to 33 µM;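 further: the screen sought inhibitors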
Target sequence (P04062 whole entry, looked up): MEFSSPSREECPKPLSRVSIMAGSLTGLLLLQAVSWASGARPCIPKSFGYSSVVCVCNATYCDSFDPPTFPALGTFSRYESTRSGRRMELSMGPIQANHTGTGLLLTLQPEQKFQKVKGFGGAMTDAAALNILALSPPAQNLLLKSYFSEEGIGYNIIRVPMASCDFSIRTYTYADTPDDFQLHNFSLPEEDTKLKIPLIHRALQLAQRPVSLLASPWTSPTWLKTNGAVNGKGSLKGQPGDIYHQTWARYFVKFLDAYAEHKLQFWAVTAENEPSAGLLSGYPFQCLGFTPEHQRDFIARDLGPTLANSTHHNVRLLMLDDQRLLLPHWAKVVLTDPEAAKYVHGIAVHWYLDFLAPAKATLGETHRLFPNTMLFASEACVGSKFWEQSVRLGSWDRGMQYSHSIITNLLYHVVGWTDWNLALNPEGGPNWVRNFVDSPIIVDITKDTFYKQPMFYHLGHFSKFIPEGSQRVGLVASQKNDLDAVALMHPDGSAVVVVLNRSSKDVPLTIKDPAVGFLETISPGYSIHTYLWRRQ
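Normal human glucocerebrosidase (0.2 nM final) was assayed with resorufin β-D-glucopyranoside (30 uM final) in 50mM citric acid/KH2PO4, 10mM sodium taurocholate, 0.01% tween-20, pH 5.9. Compounds were titrated; fluorescence (Ex 548, Em 600) read after 20 min at RT.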
HEK293 cAMP ctrl = qHTS Assay for Agonists of the Thyroid Stimulating Hormone Receptor: Activators of Intracellular cAMP Concentrations in Parental HEK 293; parental HEK293 CNG cAMP sensor, membrane potential fluorescence; Potency, µM (highest dose often 57.1 µM), for inactives: at the highest dose activation, actives largely listed as activators; 73,000 compounds, 2.5% hits; AID 938, 2007; active means well fitted activation curve with a large enough effect; inconclusive means small, poorly fitted or top-dose-only effect; inactive means no such curve, though single readings can be large or run the other way; further: % of control where 0% means no effect; nearly all actives have a fitted effect of over 55% in size
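Counterscreen for endogenous-receptor signalling: CNG-channel HEK 293 cells report cAMP rise by membrane depolarization. After 60 min dye equilibration with 100 uM RO 20-1724, compounds incubated 30 min before bottom-read fluorescence at 590 nm.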
The depositor's hits bear a star; i = inactive; ? = inconclusive; / = no result given; [ ] = dose if it differs, or a comment. Rows were chosen to be rich in hits. Some 4% of all compounds tested hit in one or more screens of this group. Potency means the concentration at half of the fitted maximal effect.

SMILES	PK Bst	TSHR agonist	GBA mod	HEK293 cAMP ctrl
Cc1ccc2c(COn3nnc4ccc(S(=O)(=O)N(C)C)cc43)cc(=O)oc2c1C	>57	?	11*	?
COCCn1c(-c2ccc(Cl)cc2)cnc1SCC(=O)NCc1cccs1	>57	?	>77	10µM*
Cc1nc2ccccc2c(=O)n1NCc1cc(Br)cs1	/	?	>77	16µM*
COC(=O)c1ccc(C(NC(=O)OCc2ccccc2)/C(I)=C/[C@@H](C)C(=O)NCc2ccc(OC)c(O)c2)cc1 (stereo partly specified)	/	25µM*	/	23%
N#C/C(=C\Nc1ccccn1)C(=O)C1CC1	/	-4%[11.4 µM]	/	5%[11.4 µM]
O=C(Cc1coc2ccc3ccccc3c12)N1CCN(c2ncccn2)CC1	11*	?	>77	?
COc1nc(Nc2nc3ccccc3c(=O)[nH]2)nc2ccc(C)cc12	/	3%[11.4 µM]	/	7%[11.4 µM]
O=c1[nH]c2ccccc2c2nc3ccccn3c12	4.3*	-2%	>77	0%
Cc1ccc2c(c1)N(CC(=O)NCC1COc3ccccc3O1)C(=O)CO2 (stereo unspecified)	/	?	/	-49%
CC(C)(C)NC(=O)C(c1ccco1)N(C(=O)c1csnn1)c1ccccc1 (stereo unspecified)	>57	12%	>77	6%
Cc1cc(-c2nnco2)c(C)n1-c1ccccc1	/	?	>77	20µM*
COc1ccc(S(=O)(=O)N2CCCC(C(=O)Nc3ccc(OC)c(OC)c3)C2)cc1 (stereo unspecified)	>57	2%	>77	17%
Cc1cc(C(=O)Nc2cc(C)n(Cc3ccc(Cl)cc3)n2)no1	>57	13%	>77	31%
O=C(CN(CCCN1CCOCC1)C(=O)Cn1nnc(-c2ccc(F)cc2)n1)NC1CCCCC1	>57	2%	4*	12%
Cc1cc(NC(=O)c2ccc(NC(=O)C(C)Oc3ccccc3)cc2)no1 (stereo unspecified)	>57	-5%	1.9*	2%
O=C(O)CCCCn1cnc2c(=S)nc[nH]c21	/	-1%[11.4 µM]	/	5%[11.4 µM]
Cc1cccc(NS(=O)(=O)c2cc(C(=O)O)ccc2Cl)c1	/	6%	/	10%
CC1CCN(CC[C@@H]2CCCN2S(=O)(=O)c2cccc(O)c2)CC1	/	15%	/	8%
Cc1ccc(C2C3=C(CC(C)(C)CC3=O)NC3=C2C(=O)CC(C)(C)C3)o1	>57	13µM*	i	3%
COc1ccc(-c2cc(C(F)F)n3ncc(C(=O)N4CCN(C(=O)c5ccco5)CC4)c3n2)cc1	/	/	/	6%
O=C(O)CCCC[C@H]1CCSS1	/	10%	/	15%
CN(C)C=Nc1ncc2c3ccccc3n(CCN(C)C)c2c1C#N	?	-6%	/	21%
CC(=O)O[C@@H]1CC[C@]2(C)C(=C[C@@H]([C@@H]3C=C4C[C@@H](OC(C)=O)CC[C@]4(C)C4=C3[C@H]3C[C@@H]5O[C@@]6(CC[C@H](C)CO6)[C@@H](C)[C@@H]5[C@@]3(C)CC4)C3=C2CC[C@@]2(C)[C@H]4[C@@H](C)[C@]5(CC[C@H](C)CO5)O[C@@H]4C[C@H]32)C1	/	2%[11.4 µM]	/	3%[11.4 µM]
COc1ccc(C(=O)[C@H]2[C@H]3[C@@H](C(=O)[C@@H]4OC[C@H]3O4)[C@H]3C=Cc4ccccc4N32)c(OC)c1	/	-4%	/	8%
COc1ccc(N2CCN(Cc3cc(=O)oc4cc(C)c(Cl)cc34)CC2)cc1	>57	-1%	5.3*	-6%
SMILES	PK Bst	TSHR agonist	GBA mod	HEK293 cAMP ctrl
Cc1oc(-c2ccc(F)cc2)cc1-c1nn2c(-c3ccco3)nnc2s1	i	?	>77	?
O=C1C=C(Nc2nc(C(=O)O)cc(=O)[nH]2)c2ccccc2C1=O	/	-2%[11.4 µM]	/	2%[11.4 µM]
COc1cc2cc3c4cc(OC)c(OC)cc4cc[n+]3c(C)c2cc1OC	/	-20%[25.6 µM]	/	-2%[25.6 µM]
COc1cc(C(=O)OC(C)C(=O)N2CCc3ccccc3C2)ccc1OCC(=O)N1CCOCC1 (stereo unspecified)	11*	7%	>77	12%
CN(C)C(=O)C1CCN(Cc2c[nH]c3ccccc23)CC1	/	0%[11.4 µM]	/	-3%[11.4 µM]
Cc1ccc(Nc2nc(N)nc(CN3CCN(c4ccccc4F)CC3)n2)cc1	>57	-5%	1.4*	7%
O=C(Nc1ccc(SC(F)F)cc1)c1ccc2nccnc2c1	/	0%	12*	6%
COc1ccc(CNC(=O)C(c2ccco2)N(Cc2cccs2)C(=O)Cc2cccs2)cc1 (stereo unspecified)	>57	?	>77	20µM*
COC(=O)[C@@]1(Cc2ccccc2)[C@H]2c3cc(C(=O)N4CCCC4)n(CC4CC4)c3C[C@H]2CN1C(=O)c1ccccc1	/	?	/	2µM*
CCn1c(=O)n(CC(=O)NC2CCCC(C)C2C)c(=O)c2ccccc21 (stereo unspecified)	>57	?	?	25µM*
COc1ccc(CNc2nc(-c3ccc(C(=O)N(C)C)cc3)nc3ccccc23)c(OC)c1	/	25µM*	/	22%
O=C1c2ccccc2C(=O)N1CCCc1nc(-c2ccc(Cl)cc2)no1	/	?	/	0.16µM*
COc1ccc(-c2coc3cc(O[C@@H]4O[C@@H](CO)[C@@H](O)[C@@H](O)[C@H]4O)cc(O)c3c2=O)cc1	/	-3%	/	6%
Cn1c2ccccc2c2c(C(=O)NCc3ccco3)cn(C3CCCCC3)c(=O)c21	/	?	>77	?
CCOc1ccc(OCC)c(NC(=O)C2COc3ccccc3O2)c1 (stereo unspecified)	>57	?	>77	32µM*
COc1ccccc1S(=O)(=O)Cc1ccc(C(=O)N2CCN(c3cccc(Cl)c3)CC2)o1	>57	?	>77	5µM*
CCOC(=O)c1ccc(Oc2cc(C)nc(SC)n2)cc1	/	?	/	3.2µM*
Cc1cccc(N2CCN(c3nnnn3-c3ccccc3)CC2C)c1 (stereo unspecified)	>57	?	/	25µM*
Cc1ccc(-n2c(C)c3c(C)nnc(C)c3c2C)cc1	>57	?	>77	?
O=C1C=CC2=C3c4cc(O)c(O)cc4C[C@@]3(O)COC2=C1O	/	5%	/	1%
CCSc1nc(N)c2c3c(sc2n1)CCC3	>26	/	/	/
O=C(O)NCC1CCCCC1 (tested in a mixture with another compound)	/	-1%[11.4 µM]	/	14%[11.4 µM]
COc1ccc(-n2nc(C(=O)Nc3ccc4c(c3)OCO4)c3c4ccccc4n(C)c3c2=O)cc1	>57	?	/	16µM*
Cc1cc(CNC(=O)[C@H](C)[C@@H]2C[C@@]2(C)[C@@H](NC(=O)OCc2ccccc2)c2ccccc2)nn1C	/	7%	/	15%
CCOC(=O)c1c(C)n(C)c2ccc(O)c(S(=O)(=O)c3ccccc3)c12	10*	/	/	/
SMILES	PK Bst	TSHR agonist	GBA mod	HEK293 cAMP ctrl
CCc1nnc(NC(=O)Cn2nnc(-c3ccccc3F)n2)s1	>57	/	4.5*	18%
COc1ccc(OC)c(NC(=O)CN2C(=O)c3ccccc3S2(=O)=O)c1	/	-6%[11.4 µM]	/	6%[11.4 µM]
CC1CC(c2ccccc2)n2nc(NC(=O)c3ccco3)nc2N1 (stereo unspecified)	>57	1%	>77	3%
COc1ccc(-c2csc(N(CC3CCCO3)C(=O)c3ccco3)n2)cc1 (stereo unspecified)	/	?	>77	20µM*
CCCSc1nnc(-c2cccc(S(=O)(=O)N(C)C)c2)n1-c1cc(OC)ccc1OC	>57	?	i	7.9µM*
NN(CC(=O)O)CC(=O)O	/	0%[11.4 µM]	/	-1%[11.4 µM]
CCOC(=O)c1c(C)n(OCc2ccccc2)c2ccc3nonc3c12	/	?	/	10µM*
COc1cc(OC)c(C2CC(=O)N3CN(C)CSC3=C2C#N)cc1OC (stereo unspecified)	/	-3%	/	10%
CN(C)c1nc(Nc2ccc(Cl)cc2)nc(OCC#N)n1	1.7*	8%	>77	14%
Cc1cc(C)c2c(CN3CCN(CCO)CC3)cc(=O)oc2c1	>57	16%	5.5*	22%
C=CCn1c(/N=C/c2ccc(N(C)C)cc2)nc2ccccc21	1.4*	-21%	>77	-13%

High-throughput results deposited in PubChem by National Center for Advancing Translational Sciences (NCATS).
